# According to the supplement of paper PMC4466140:
# Legend:
# Test in all cases: SPOT peptide array binding signal intensity (averaged, normalized) (arbitrary units (background-subtracted, floor 0; scale differs between SH3 domains)); higher = stronger binding of the SH3 domain to the peptide
# [1] = target: AgAbp1
# Summary of the method: (§1)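 E. coli BL21(DE3) was used to express GST-fused SH3 domains from four yeast species, which were then purified on glutathione Sepharose. These were incubated at 10 μg/ml in TBS-based blocking buffer overnight at 4°C on cellulose membranes carrying synthetic 15-mer peptides, in which cysteines were replaced by serines. Binding signal is the replicate average of normalized, background-subtracted spot intensity, in arbitrary units that differ between domains.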
# [2] = target: AgBbc1
# Summary of the method: as §1
# [3] = target: AgBem1-D1
# Summary of the method: as §1
# [4] = target: AgBzz1-D1
# Summary of the method: as §1
# [5] = target: AgBzz1-D2
# Summary of the method: as §1
# [6] = target: AgCyk3
# Summary of the method: as §1
# [7] = target: AgFus1
# Summary of the method: as §1
# [8] = target: AgHof1
# Summary of the method: as §1
# [9] = target: AgHse1
# Summary of the method: as §1
# [10] = target: AgLsb1
# Summary of the method: as §1
# [11] = target: AgLsb4
# Summary of the method: as §1
# [12] = target: AgMyo5
# Summary of the method: as §1
# [13] = target: AgNbp2
# Summary of the method: as §1
# [14] = target: AgRvs167
# Summary of the method: as §1
# [15] = target: AgSho1
# Summary of the method: as §1
# [16] = target: AgSla1-D1-D2
# Summary of the method: as §1
# [17] = target: AgSla1-D3
# Summary of the method: as §1
# [18] = target: CaAbp1-D1
# Summary of the method: as §1
# [19] = target: CaAbp1-D2
# Summary of the method: as §1
# [20] = target: CaBbc1
# Summary of the method: as §1
# [21] = target: CaBem1-D1
# Summary of the method: as §1
# [22] = target: CaBzz1-D1
# Summary of the method: as §1
# [23] = target: CaBzz1-D2
# Summary of the method: as §1
# [24] = target: CaCyk3
# Summary of the method: as §1
# [25] = target: CaFus1
# Summary of the method: as §1
# [26] = target: CaHof1
# Summary of the method: as §1
# [27] = target: CaHse1
# Summary of the method: as §1
# [28] = target: CaLsb1
# Summary of the method: as §1
# [29] = target: CaLsb4
# Summary of the method: as §1
# [30] = target: CaMyo5
# Summary of the method: as §1
# [31] = target: CaNbp2
# Summary of the method: as §1
# [32] = target: CaRvs167
# Summary of the method: as §1
# [33] = target: CaRvs167-3
# Summary of the method: as §1
# [34] = target: CaSho1
# Summary of the method: as §1
# [35] = target: CaSla1-D1-D2
# Summary of the method: as §1
# [36] = target: CaSla1-D3
# Summary of the method: as §1
# [37] = target: ScAbp1
# Summary of the method: as §1
# [38] = target: ScBbc1
# Summary of the method: as §1
# [39] = target: ScBem1-D1
# Summary of the method: as §1
# [40] = target: ScBzz1-D1
# Summary of the method: as §1
# [41] = target: ScBzz1-D2
# Summary of the method: as §1
# [42] = target: ScCyk3
# Summary of the method: as §1
# [43] = target: ScFus1
# Summary of the method: as §1
# [44] = target: ScHof1
# Summary of the method: as §1
# [45] = target: ScHse1
# Summary of the method: as §1
# [46] = target: ScLsb1
# Summary of the method: as §1
# [47] = target: ScLsb2
# Summary of the method: as §1
# [48] = target: ScLsb3
# Summary of the method: as §1
# [49] = target: ScLsb4
# Summary of the method: as §1
# [50] = target: ScMyo3
# Summary of the method: as §1
# [51] = target: ScMyo5
# Summary of the method: as §1
# [52] = target: ScNbp2
# Summary of the method: as §1
# [53] = target: ScPex13
# Summary of the method: as §1
# [54] = target: ScRvs167
# Summary of the method: as §1
# [55] = target: ScSho1
# Summary of the method: as §1
# [56] = target: ScSla1-D1-D2
# Summary of the method: as §1
# [57] = target: ScSla1-D3
# Summary of the method: as §1
# [58] = target: SpAbp1-D1
# Summary of the method: as §1
# [59] = target: SpBbc1
# Summary of the method: as §1
# [60] = target: SpBzz1-D1
# Summary of the method: as §1
# [61] = target: SpBzz1-D2
# Summary of the method: as §1
# [62] = target: SpCyk3
# Summary of the method: as §1
# [63] = target: SpHof1
# Summary of the method: as §1
# [64] = target: SpHof1-2
# Summary of the method: as §1
# [65] = target: SpHof1-3
# Summary of the method: as §1
# [66] = target: SpHse1
# Summary of the method: as §1
# [67] = target: SpLsb1
# Summary of the method: as §1
# [68] = target: SpLsb4
# Summary of the method: as §1
# [69] = target: SpMyo1
# Summary of the method: as §1
# [70] = target: SpNbp2
# Summary of the method: as §1
# [71] = target: SpPex13
# Summary of the method: as §1
# [72] = target: SpRvs167
# Summary of the method: as §1
# [73] = target: SpSla1-D1-D2
# Summary of the method: as §1
# [74] = target: SpSla1-D3
# Summary of the method: as §1
binder,measurement,setting,value
LRWRHKFFLPAIAAI,SPOT peptide array binding signal intensity,[1],73
same,SPOT peptide array binding signal intensity,[2],14.2
same,SPOT peptide array binding signal intensity,[3],52.5
same,SPOT peptide array binding signal intensity,[4],≤ 0
same,SPOT peptide array binding signal intensity,[5],≤ 0
same,SPOT peptide array binding signal intensity,[6],0.5
same,SPOT peptide array binding signal intensity,[7],299
same,SPOT peptide array binding signal intensity,[8],9.38
same,SPOT peptide array binding signal intensity,[9],979
same,SPOT peptide array binding signal intensity,[10],≤ 0
same,SPOT peptide array binding signal intensity,[11],18.8
same,SPOT peptide array binding signal intensity,[12],≤ 0
same,SPOT peptide array binding signal intensity,[13],14.8
same,SPOT peptide array binding signal intensity,[14],1.17
same,SPOT peptide array binding signal intensity,[15],32
same,SPOT peptide array binding signal intensity,[16],2.5
same,SPOT peptide array binding signal intensity,[17],2.25
same,SPOT peptide array binding signal intensity,[18],312
same,SPOT peptide array binding signal intensity,[19],422
same,SPOT peptide array binding signal intensity,[20],13
same,SPOT peptide array binding signal intensity,[21],4.5
same,SPOT peptide array binding signal intensity,[22],23.2
same,SPOT peptide array binding signal intensity,[23],0.25
same,SPOT peptide array binding signal intensity,[24],1.5
same,SPOT peptide array binding signal intensity,[25],728
same,SPOT peptide array binding signal intensity,[26],≤ 0
same,SPOT peptide array binding signal intensity,[27],28.5
same,SPOT peptide array binding signal intensity,[28],0.25
same,SPOT peptide array binding signal intensity,[29],2.5
same,SPOT peptide array binding signal intensity,[30],4
same,SPOT peptide array binding signal intensity,[31],116
same,SPOT peptide array binding signal intensity,[32],12.8
same,SPOT peptide array binding signal intensity,[33],24
same,SPOT peptide array binding signal intensity,[34],228
same,SPOT peptide array binding signal intensity,[35],≤ 0
same,SPOT peptide array binding signal intensity,[36],3.12
same,SPOT peptide array binding signal intensity,[37],53.5
same,SPOT peptide array binding signal intensity,[38],0.875
same,SPOT peptide array binding signal intensity,[39],9.5
same,SPOT peptide array binding signal intensity,[40],4.5
same,SPOT peptide array binding signal intensity,[41],14.2
same,SPOT peptide array binding signal intensity,[42],18.5
same,SPOT peptide array binding signal intensity,[43],209
same,SPOT peptide array binding signal intensity,[44],1.25
same,SPOT peptide array binding signal intensity,[45],1040
same,SPOT peptide array binding signal intensity,[46],0.25
same,SPOT peptide array binding signal intensity,[47],≤ 0
same,SPOT peptide array binding signal intensity,[48],≤ 0
same,SPOT peptide array binding signal intensity,[49],4.25
same,SPOT peptide array binding signal intensity,[50],≤ 0
same,SPOT peptide array binding signal intensity,[51],≤ 0
same,SPOT peptide array binding signal intensity,[52],20.2
same,SPOT peptide array binding signal intensity,[53],≤ 0
same,SPOT peptide array binding signal intensity,[54],1.5
same,SPOT peptide array binding signal intensity,[55],759
same,SPOT peptide array binding signal intensity,[56],≤ 0
same,SPOT peptide array binding signal intensity,[57],≤ 0
same,SPOT peptide array binding signal intensity,[58],166
same,SPOT peptide array binding signal intensity,[59],1.75
same,SPOT peptide array binding signal intensity,[60],≤ 0
same,SPOT peptide array binding signal intensity,[61],≤ 0
same,SPOT peptide array binding signal intensity,[62],1
same,SPOT peptide array binding signal intensity,[63],33.1
same,SPOT peptide array binding signal intensity,[64],2.25
same,SPOT peptide array binding signal intensity,[65],830
same,SPOT peptide array binding signal intensity,[66],667
same,SPOT peptide array binding signal intensity,[67],≤ 0
same,SPOT peptide array binding signal intensity,[68],21.2
same,SPOT peptide array binding signal intensity,[69],≤ 0
same,SPOT peptide array binding signal intensity,[70],41.8
same,SPOT peptide array binding signal intensity,[71],6.25
same,SPOT peptide array binding signal intensity,[72],1
same,SPOT peptide array binding signal intensity,[73],2
same,SPOT peptide array binding signal intensity,[74],≤ 0
LRIKRKPVQTFFEFI,SPOT peptide array binding signal intensity,[31],468
same,SPOT peptide array binding signal intensity,[32],16.5
same,SPOT peptide array binding signal intensity,[33],843
same,SPOT peptide array binding signal intensity,[34],1260
same,SPOT peptide array binding signal intensity,[35],37
same,SPOT peptide array binding signal intensity,[36],37
same,SPOT peptide array binding signal intensity,[37],355
same,SPOT peptide array binding signal intensity,[38],6.75
same,SPOT peptide array binding signal intensity,[39],57
same,SPOT peptide array binding signal intensity,[40],39.5
same,SPOT peptide array binding signal intensity,[41],49.5
same,SPOT peptide array binding signal intensity,[42],138
same,SPOT peptide array binding signal intensity,[43],651
same,SPOT peptide array binding signal intensity,[44],5.5
same,SPOT peptide array binding signal intensity,[45],1800
same,SPOT peptide array binding signal intensity,[46],21.2
same,SPOT peptide array binding signal intensity,[47],5.5
same,SPOT peptide array binding signal intensity,[48],156
same,SPOT peptide array binding signal intensity,[49],23
same,SPOT peptide array binding signal intensity,[50],7
same,SPOT peptide array binding signal intensity,[51],1.75
same,SPOT peptide array binding signal intensity,[52],150
same,SPOT peptide array binding signal intensity,[53],18
same,SPOT peptide array binding signal intensity,[54],24.2
same,SPOT peptide array binding signal intensity,[55],718
same,SPOT peptide array binding signal intensity,[56],220
same,SPOT peptide array binding signal intensity,[57],14
same,SPOT peptide array binding signal intensity,[58],228
same,SPOT peptide array binding signal intensity,[59],5
same,SPOT peptide array binding signal intensity,[60],128
same,SPOT peptide array binding signal intensity,[61],0.5
same,SPOT peptide array binding signal intensity,[62],2
same,SPOT peptide array binding signal intensity,[63],436
same,SPOT peptide array binding signal intensity,[64],14
same,SPOT peptide array binding signal intensity,[65],784
same,SPOT peptide array binding signal intensity,[66],686
same,SPOT peptide array binding signal intensity,[67],4.25
same,SPOT peptide array binding signal intensity,[68],100
same,SPOT peptide array binding signal intensity,[69],4.5
same,SPOT peptide array binding signal intensity,[70],370
same,SPOT peptide array binding signal intensity,[71],23.5
same,SPOT peptide array binding signal intensity,[72],32.5
same,SPOT peptide array binding signal intensity,[73],≤ 0
same,SPOT peptide array binding signal intensity,[74],37
